The record followed here is PubChem BioAssay (NCI).

The panel holds about 83,000 compounds, 20% with a hit somewhere; the sample as a whole holds those more often.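 Single-concentration screen, 48 h exposure, 96-well plates. Endpoint: percent growth. Below 10 = active.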 The source made the active and inactive calls.

The test system of the test is HL-60(TB) leukemia. The experiment in a line: NCI-60 one-dose screen, 48 h (100 = growth as untreated, 0 = no growth, -100 = all killed). Conditions: 10 µM unless noted.
Regarding `O=C(Nc1cccc2cccnc12)c1cc(C(=O)c2ccc(Cl)cc2)n2ccc(-c3ccncc3)cc12`, the growth was 125% (inactive). Turning to `O=C(COc1ccc(Cl)cc1Cl)N1N=C(c2ccc(Cl)cc2Cl)CC1(O)c1cc(F)c(Cl)cc1Cl` (centres undefined), the growth was -97.5% (active). With `COc1ccc(C2C(C#N)=C(N)Oc3c2sc2c(Br)cccc32)cc1` (centres undefined) the figure was -9.13% (active). The figure for `C=C(C)c1ccc(/C=N/NC(N)=S)cc1` is 147% (inactive); for `Cc1nc2cc(Nc3nc(Nc4ccc(F)cc4)nc(N4CCN(C)CC4)n3)ccc2n1Cc1ccccc1` it is -56.9% (active); for `N=C(N)/N=C(\CCc1nc2ccccc2[nH]1)c1nc2ccccc2[nH]1` it is 118% (inactive). With `Cn1c([N+](=O)[O-])cnc1/C=C1\Oc2ccc(Br)cc2C1=O` the figure was -12% (active); with `CCOC(=O)/C(C#N)=C\Nc1ccc2ncnc(Nc3ccc(Cl)cc3Cl)c2c1`, 108% (inactive). With `COc1ccc(Cl)c(Nc2nc3ccccc3nc2NS(=O)(=O)c2cccc(NC(=O)C(C)(C)N)c2)c1`, the growth was 32.6% (inactive).

Consider `CC(=O)O[C@H]1CC2CCC3C(CC[C@@]4(C)C3C[C@H]([N+]3(C)CCCCC3)[C@@H]4OC(C)=O)[C@@]2(C)C[C@@H]1N1CCCCC1` (some centres undefined), for which the growth is 107% (inactive). The figure for `O=S1(=O)N(Cc2ccccc2)[C@@H](Cc2ccccc2)C2O[C@H]2[C@H](Cc2ccccc2)N1Cc1ccccc1` (some centres undefined) is 46% (inactive); for `COC1OCC(O)C(O)C1O` (centres undefined) it is 102% (inactive); for `Cc1cc2nc(C(Cl)Cl)nc(-c3ccc(Cl)cc3)n2n1` it is -8.18% (active). With `COc1cc(OC)c(C(=O)C(CN(C)C)CN(C)C)cc1OC` the figure was -63.5% (active).
